Shown is part of a subset that was picked to be rich in hits.
Methyltransferases – Primary Screen for Target Class Profiling of Small Molecule Inhibitors of Methyltransferases | purified enzyme, MTase-Glo SAH luminescence; hits give low values | calls only at 40 µM | 25,000 compounds, 3.9% hits | AID 1745853, 2022; call rule not given here
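Each enzyme was reacted with SAM and its substrate, with compounds tested once at 40 uM; SAH formed was read by MTase-Glo luminescence.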
MTase-Glo counter – Counterscreen for Target Class Profiling of Small Molecule Inhibitors of Methyltransferases; shares compounds with Methyltransferases; MTase-Glo coupled enzymes, SAH conversion luminescence, no MTase; Potency, µM (doses to about 57.3 µM), for inactives: at the highest dose activity change, negative = inhibition, usual class: inhibitors; 180 compounds, 6% hits; active = well fitted inhibition curve with a large enough effect; also: potency is read from the fitted curve at half-maximal effect
The depositor's hits bear a star; [ ] = dose if it differs, or a comment. % is scaled to controls: 0 for no effect and ±100 for the full control effect.

How did Cn1c(=O)c2ccnn2c2ccc(C(=O)NCC3CCN(Cc4ccccc4F)CC3)cc21 do in these assays?
Methyltransferases: active; MTase-Glo counter: -0.3%

What do the screens show for `Cc1ccc(C)c(NC(=O)Cn2c(=O)c3ccc(Cl)cc3n3nncc23)c1`?
Methyltransferases: inactive

How did CCCn1c(=O)c2ccc(C(=O)NCC(C)C)cc2n2c(SCC(=O)Nc3ccccc3F)nnc12 do in these assays?
Methyltransferases: inactive

Results for Cc1ccc(NC(=O)N2CCN(c3nnnn3-c3ccccc3)CC2)cc1 ?
Methyltransferases: inactive

Results for CC(C)Cn1c(=O)c2ccccc2n2c(=O)n(CC(=O)Nc3ccc(Cl)cc3)nc12 ?
Methyltransferases: inactive

What do the screens show for `CCc1ccc(CN2C(=O)c3cc(-c4ccccc4)nn3CC2(C)C(=O)NCCCOC)cc1` (configuration not stated)?
Methyltransferases: inactive

How did Cc1nn(-c2ccccc2)c2c1C(C)N(C1CCN([S+](=O)([O-])c3c(C)noc3C)C1)C2=O (configuration not stated) do in these assays?
Methyltransferases: inactive

How did COc1cccc(CN2CCCC3(CNc4ccccc4[S+](=O)([O-])N3)C2)c1 (configuration not stated) do in these assays?
Methyltransferases: active; MTase-Glo counter: -4.8%

What do the screens show for `CC1(C(=O)NCc2ccccc2Cl)Cn2cnc(C(=O)NCc3ccc(F)cc3)c2C(=O)N1C1CC1` (configuration not stated)?
Methyltransferases: inactive

How did COc1ccccc1-c1[nH]nc2ncc(C(=O)NCC3CC3)nc12 do in these assays?
Methyltransferases: active; MTase-Glo counter: 0.7%[85.7 µM]

Results for CN1C(=O)c2cc(C(=O)NCCN3CCCCC3)nn2CC1(C)C(=O)NC1CCCCCC1 (configuration not stated) ?
Methyltransferases: inactive

How did COc1ccc(-c2nnc(-c3ccccc3)o2)cc1S(=O)(=O)N1CCSCC1 do in these assays?
Methyltransferases: inactive

Results for CN(C)c1nc2c(c(N3C[C@@H](CN4CCCC4)[C@@H](CO)C3)n1)CCCC2 ?
Methyltransferases: active; MTase-Glo counter: 13.6µM*

How did CCC(C)NC(=O)c1ccc2c(=O)n(C3CC3)c3nn(CC(=O)Nc4ccccc4F)c(=O)n3c2c1 (configuration not stated) do in these assays?
Methyltransferases: inactive

How did CC(C)n1c(=O)c2ccc(C(=O)NC3CCCCC3)cc2n2c(=O)n(CC(=O)NC(C)(C)C)nc12 do in these assays?
Methyltransferases: inactive

Results for O=C(Nc1ccccc1)c1cnc2c(c1)N(C(=O)Cc1ccc(O)cc1)CCC2 ?
Methyltransferases: active; MTase-Glo counter: -5.5%[85.7 µM]

Results for COc1cc(OC)cc(C(=O)NCC2CCCN(Cc3cc4ccccc4o3)C2)c1 (configuration not stated) ?
Methyltransferases: inactive

Results for CC1CCCCN1CCCNC(=O)c1cc2c(s1)CN(C1CCCC1)C2 (configuration not stated) ?
Methyltransferases: active; MTase-Glo counter: 1.7%

Results for CCOc1ccc(C(=O)Cn2nc3n(CC(C)C)c(=O)c4ccc(C(=O)NC(C)CC)cc4n3c2=O)cc1 (configuration not stated) ?
Methyltransferases: inactive

What do the screens show for `Cc1ccc(NC(=O)CSc2nnc3n(CCCOC(C)C)c(=O)c4ccccc4n23)c(C)c1`?
Methyltransferases: inactive

How did Cc1cc(-c2nc3ccncc3[nH]2)c(C)[nH]1 do in these assays?
Methyltransferases: active; MTase-Glo counter: -3.1%[114 µM]

What do the screens show for `CCC1c2ccc(C)n2CCN1C(=O)Nc1ccc(Cl)cc1` (configuration not stated)?
Methyltransferases: inactive

What do the screens show for `COc1ccc2cc3n(c2c1)CC(C)(C(=O)NC1CCCC1)N(CC(C)c1ccccc1)C3=O` (configuration not stated)?
Methyltransferases: inactive

How did Cc1noc(C)c1-c1cc2c(cc(C)n2CCN(C)C)c(Nc2ccncn2)n1 do in these assays?
Methyltransferases: active; MTase-Glo counter: -3.2%[85.7 µM]

What do the screens show for `CC(C)CNC(=O)c1ccc2c(=O)n(C(C)C)c3nn(CC(=O)N(C)c4ccc(F)cc4)c(=O)n3c2c1`?
Methyltransferases: inactive

What do the screens show for `COc1cccc(CN2CC(Oc3ccccc3C(=O)NC3CC3)C2)c1`?
Methyltransferases: inactive

What do the screens show for `CN(C)C(=O)c1nc(-c2cccc(C(F)(F)F)c2)c2cnccn12`?
Methyltransferases: inactive

How did CCOC(=O)c1cc2n(n1)CC(C)(C(=O)NCc1ccccc1OC)N(c1ccc(C)c(Cl)c1)C2=O (configuration not stated) do in these assays?
Methyltransferases: inactive

How did CN1CCC(N2CC[C@H](c3nc4ccccc4[nH]3)C2)CC1 do in these assays?
Methyltransferases: active; MTase-Glo counter: -1.7%[114 µM]

What do the screens show for `CCC(C)NC(=O)c1ccc2c(=O)n(C)c3nnc(SCC(=O)Nc4ccc(Cl)cc4)n3c2c1` (configuration not stated)?
Methyltransferases: inactive

How did CN1CCC(N2CC[C@H](c3nc4ccc(C(F)(F)F)cc4[nH]3)C2)CC1 do in these assays?
Methyltransferases: active; MTase-Glo counter: 2.2%[85.7 µM]

Results for COC(=O)c1ccc2nc(C[C@@H]3C[C@@H](C(C)C)[C@H](CNC(=O)c4cccnc4)C=C3C)[nH]c2c1 ?
Methyltransferases: inactive

What do the screens show for `CCCN1C(=O)c2cc(C(=O)N3CCN(c4ccccc4)CC3)nn2CC1(C)C(=O)NC1CCCC1` (configuration not stated)?
Methyltransferases: inactive

How did CC(C)N1Cc2cc(C(=O)NC3CCN(Cc4ccccc4)CC3)sc2C1 do in these assays?
Methyltransferases: inactive

What do the screens show for `Cc1nnc2n(-c3ccccc3)c(=O)c3ccc(C(=O)NCc4ccc5c(c4)OCO5)cc3n12`?
Methyltransferases: inactive

What do the screens show for `CCCc1nc2c3ccccc3n(CC(=O)N3CCN(c4ccccc4F)CC3)c(=O)n2n1`?
Methyltransferases: inactive

How did O=C(Nc1ccc(Br)cc1)N1Cc2c(sc3c2CCCC3)-n2cccc2C1c1ccccc1 (configuration not stated) do in these assays?
Methyltransferases: inactive

Results for CCCc1cc(C(=O)N2CCc3c(nc(-c4cccnc4)[nH]c3=O)C2)n[nH]1 ?
Methyltransferases: inactive

How did CCCNC(=O)NCCc1ncc(C)n1CC1CC1 do in these assays?
Methyltransferases: inactive

How did N#Cc1ccc(CN2CCC3(CNc4ccccc4[S+](=O)([O-])N3)C2)cc1 (configuration not stated) do in these assays?
Methyltransferases: inactive

Results for CCOC(=O)c1cc2n(n1)CC(C)(C(=O)NCc1ccccc1)N(c1cc(C)ccc1C)C2=O (configuration not stated) ?
Methyltransferases: inactive

How did CN1CCN(c2nc3cc(C(F)(F)F)ccc3n3cccc23)CC1 do in these assays?
Methyltransferases: inactive

What do the screens show for `CC1(C)[C@H]2CC[C@@H](CNC(=O)c3ccc4ccccc4n3)[C@@H]1C2`?
Methyltransferases: inactive

Results for O=C(C1CC2(CCNCC2)CN1)N1CCC(c2nc3ccccc3[nH]2)CC1 (configuration not stated) ?
Methyltransferases: inactive

Results for COc1ncccc1-c1nc(-c2c(C)noc2C)cc2cc(CN(C)C)oc12 ?
Methyltransferases: inactive

Results for COCCCNC(=O)c1cnc2n[nH]c(-c3ccccc3)c2n1 ?
Methyltransferases: active; MTase-Glo counter: -2.8%[85.7 µM]

Results for CC(C)CCNC(=O)C1(C)Cn2nc(C(=O)NCc3ccccc3Br)cc2C(=O)N1C (configuration not stated) ?
Methyltransferases: inactive
